EWS-Fli block = blocks EWS/Fli oncoprotein-driven transcription; A673 NR0B1-luciferase reporter, viability-normalised; inhibition, % at 12.6 µM; hit rate 0.67% among 350,000; AID 651661;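 active means mean inhibition of at least 50% after viability correction, with every replicate also passing that limit; inconclusive means mean reaches 50% but only one of two replicates passes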;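 further: firefly luciferase signal divided by Alamar Blue viability fluorescence both relative to DMSO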
CF NFkB inh = blocks PAF-induced NF-kB reporter in cystic fibrosis cells; AID 588850; hit rate 0.86% among 360,000; inhibition, % at 5 µM; KKLEB NF-kB-GFP reporter, GFP fluorescence overnight;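 active means at least 50% inhibition at 5 µM, scaled per plate between neutral and stimulator controls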;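 further: PAF is a Pseudomonas aeruginosa culture filtrate used as stimulus; plate controls were PAF-stimulated DMSO wells for no effect and unstimulated DMSO wells for full effect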
KKLEB cytotox = CF airway cell cytotoxicity counter-screen; KKLEB CF airway cells viability, ATPlite luminescence, overnight; active compounds read low; cells stimulated with P. aeruginosa culture filtrate; activity change (cytotoxicity), % at 5 µM; hit rate 0.36% among 360,000; AID 602141;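 active means corrected activity change at or below -50% at 5 µM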
TWEAK-Fn14 inh = blocks TWEAK-Fn14 interaction in a reporter cell assay; TWEAK-stimulated Fn14 reporter cells, luciferase luminescence, 8 h; inhibition, % at 10 µM; hit rate 2% among 360,000; AID 1159606; in the data active means inhibition above about 50%
TROY signal inh = inhibitors of TROY-dependent NF-kB signaling; Q293 LMP1-TROYcd NF-kB luciferase reporter, 4 h; inhibition, % at 10 µM; hit rate 0.98% among 360,000;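 active means compounds whose plate-normalised and pattern-corrected inhibition of the luciferase reporter signal at the single screening dose is 50% or more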
LGR2 antag = Drosophila LGR2 receptor signaling inhibition; HEK293 LGR2, CRE-luciferase, bursicon-stimulated, 4 h; inhibition, % at 9.99 µM; hit rate 0.35% among 380,000;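 active means drop in luminescence signal, shown as inhibition above about 50% in the replicate tests, limit read from the data, passing the limit was not always enough; inconclusive means probably only some replicates passing the limit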;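 further: agonist challenge used bursicon conditioned medium at about half maximal strength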
* marks the source's active call; other numbers are inactive results; u = inconclusive; x = no result given. This is a sample that favours compounds with a hit; in the whole collection about 2.6% have one here.

SMILES	EWS-Fli block	CF NFkB inh	KKLEB cytotox	TWEAK-Fn14 inh	TROY signal inh	LGR2 antag
C[C@@H]1CCCCO[C@@H](CN(C)Cc2ccc(C(=O)Nc3ccccc3N)cc2)[C@@H](C)CN([C@H](C)CO)C(=O)c2cc(NS(=O)(=O)c3ccccc3)ccc2O1	9.9	x	x	x	x	5.5
O=C(Nn1c(SCc2cccc([N+](=O)[O-])c2)nc2ccccc2c1=O)c1ccccc1	x	6.2	16.1	-26.0	13.5	-47.3
Cc1ccc(-c2nc3ccc([N+](=O)[O-])cc3[nH]2)cc1	-16.4	-46.4	1.7	50.9*	16.7	54.1*
COCCNC(=O)C[C@H]1CC[C@H]2[C@H](COc3ccc(NS(=O)(=O)c4ccc(Cl)cc4)cc3C(=O)N2C)O1	2.7	x	x	x	x	-2.3
C[C@H]1CN([C@@H](C)CO)C(=O)c2cc(/C=C/c3ccccc3)cnc2O[C@@H]1CN(C)Cc1ccccc1	14.2	x	x	x	x	-9.2
O=C(NC(NC(=S)Nc1cccc(Cl)c1)C(Cl)(Cl)Cl)OCc1ccccc1 (stereo unspecified)	x	44.4	-19.2	53.9*	58.0*	4.7
CCOc1ccccc1N1CCN(C(=O)c2ccc(Cl)c(S(=O)(=O)N3CCCCC3)c2)CC1	25.8	31.9	-12.6	42.4	53.3*	13.2
O=C(C[C@@H]1C=C[C@H](NC(=O)C2CCOCC2)[C@@H](CO)O1)Nc1ccccc1	28.7	x	x	x	x	6.0
Cc1cccc[n+]1CCCCCCCCCC[n+]1ccccc1C	-8.7	6.4	0.0	-11.7	2.8	-3.8
O=C(CN1c2ccccc2Sc2ccccc21)NNC(=S)Nc1ccc(Cl)cc1Cl	x	26.5	-17.2	-6.6	52.0*	x
CCNC(=O)[C@@H]1[C@@H](CO)[C@@H]2Cn3c(ccc(-c4cccc(F)c4)c3=O)[C@H]1N2C(C)=O	0.4	x	x	x	x	13.0
CCc1ccc(/C=C/C(=O)C2C(=O)c3ccccc3C2=O)cc1	x	-20.5	11.8	1.1	-43.8	62.3*
COc1ccc2c3c([nH]c2c1)[C@@H](CO)N(S(C)(=O)=O)CC31CN(C(=O)c2ccccc2)C1	-5.8	x	x	x	x	-9.7
CC(Oc1ccc(Cl)cc1Cl)C(=O)NCCCCc1ccccc1 (stereo unspecified)	x	-18.5	7.2	1.2	6.7	-6.4
c1ccc(-c2nc(-c3cccs3)[nH]c2-c2ccccc2)cc1	18.5	-1.4	5.4	52.3*	-13.6	11.8
NNc1nc(-c2ccccc2)nc2sc3c(c12)CCCC3	x	-1.7	-25.8	79.2*	72.4*	7.1
O=C(CSc1ncccc1-c1nc2ccccc2[nH]1)N1CCN(c2ccccc2F)CC1	x	-15.3	-0.8	70.7*	57.4*	x
CN1CCN(C(=O)c2cc([N+](=O)[O-])cc([N+](=O)[O-])c2)CC1	3.4	-4.4	5.9	79.6*	-3.7	8.2
COCC(=O)Nc1ccc2c(c1)OC[C@@H](C)N(C(=O)Cc1ccccn1)C[C@H](C)[C@H](OC)CN(C)C2=O	0.3	x	x	x	x	-6.5
COc1ccccc1NC(=O)c1c(C)cc(=O)oc1C	5.9	29.3	-23.6	59.7*	-10.1	2.1
CC(=O)Nc1ccc(C=NNc2nnc(NN=Cc3ccc(NC(C)=O)cc3)c3ccccc23)cc1	28.9	-12.7	-27.7	56.4*	38.1	u
CCN(CC)C(=O)C1CCCN(C(=O)c2ccc3nc(-c4cccc(OC)c4)oc3c2)C1 (stereo unspecified)	-44.8	-14.5	9.2	-6.0	-41.9	-32.0
C[C@H](CO)N1C[C@H](C)[C@@H](CN(C)Cc2ccccc2F)Oc2cc(C#CC3CC3)ccc2S1(=O)=O	8.1	x	x	x	x	-11.5
O=C1/C(=C/N(C(=O)c2ccco2)c2ccc(Cl)cc2)Sc2ccccc21	x	-20.1	-8.8	83.3*	60.1*	x
COc1cc(NC(=S)N2CCCC(CO)C2)cc(OC)c1 (stereo unspecified)	-5.3	2.1	2.4	61.7*	-36.8	-22.4
SMILES	EWS-Fli block	CF NFkB inh	KKLEB cytotox	TWEAK-Fn14 inh	TROY signal inh	LGR2 antag
O=C(C[C@H]1C=C[C@@H](NC(=O)c2cccc(F)c2)[C@H](CO)O1)NCCN1CCCC1	-0.7	x	x	x	x	1.9
CCCC(O)C#Cc1cnc2c(c1)C(=O)N([C@H](C)CO)C[C@H](C)[C@H](CN(C)S(=O)(=O)c1cccc(F)c1)O2 (stereo partly specified)	0.2	x	x	x	x	17.6
CO[C@@H]1CN(C)C(=O)c2ccc(NS(C)(=O)=O)cc2OC[C@H](C)NC[C@@H]1C	-1.2	x	x	x	x	2.8
CCCCOC(=O)c1ccc(NC(=S)N2CCN(c3ncc4c(=O)c(C(=O)O)cn(CC)c4n3)CC2)cc1	-1.9	36.2	17.6	63.2*	26.8	-7.0
CCC(=O)N1C[C@@H](O)COC[C@@H]2O[C@@H](CC(=O)NCc3cc(F)cc(F)c3)CC[C@H]21	-6.7	x	x	x	x	-2.3
O=C(NCc1ccc2c(c1)OCO2)c1ccc(Cl)nc1	3.4	-8.8	-0.7	8.1	-13.7	-24.3
COc1ccc(N2CC(C(=O)NCc3cccnc3)CC2=O)cc1 (stereo unspecified)	x	-11.6	11.4	75.4*	x	x
O=C(N/N=C/c1cccc(Oc2ccc([N+](=O)[O-])cc2[N+](=O)[O-])c1)c1cncc(Br)c1	x	3.1	-26.0	45.3	59.0*	6.1
C[C@H](CO)N1C[C@H](C)[C@@H](CN(C)C(=O)Nc2ccc(F)cc2)Oc2ccc(NC(=O)Cc3cn(C)c4ccccc34)cc2CC1=O	-0.1	x	x	x	x	-5.5
CN1CCN(c2ccc(-c3ccc4ccccc4n3)cc2)CC1	93.4*	10.2	-58.6*	102.7*	92.1*	102.5*
CO[C@H]1CN(C)C(=O)c2cc(NC(=O)c3cccc(F)c3)ccc2OC[C@H](C)N(CC2CC2)C[C@@H]1C	0.1	x	x	x	x	4.8
Cc1nccn1CC(O)Cn1c2ccccc2c2ccccc21 (stereo unspecified)	x	-1.0	-0.1	83.8*	x	x
COc1ccc2c3c([nH]c2c1)[C@@H](CO)N(C(C)=O)CC31CCN(C(=O)c2cccc(F)c2)CC1	1.4	x	x	x	x	-20.5
C[C@@H]1CN([C@@H](C)CO)S(=O)(=O)c2ccc(-c3cccnc3)cc2O[C@@H]1CN(C)Cc1cncnc1	-11.5	x	x	x	x	-5.3
Cc1nc(NC(=O)c2ccc([N+](=O)[O-])cc2Cl)sc1C(=O)N(C)C	x	0.5	6.3	12.1	6.1	-3.2
COc1cc(NC(=O)c2cccc3c(-c4cnn(C)c4)coc23)cc(OC)c1OC	-5.4	-5.6	-3.9	43.6	16.2	72.5*
O=C(O)c1ccc(/C=N/NC(=O)c2cc3c(ccc4ccccc43)o2)cc1	x	-1.5	2.9	22.9	63.2*	-7.4
Cc1ccccc1NC(=S)NN1CCN(C)CC1	x	-7.6	20.7	73.9*	x	x
CCOCCCNC(=O)/C(C#N)=C/c1ccc(Cl)c([N+](=O)[O-])c1	65.1*	-1.7	8.2	10.8	-3.0	90.0*

Screening results deposited in PubChem by several laboratories.
